In PubChem BioAssay one finds composite z-score and z-score data, which are given here for five compounds.

Active and inactive are the calls of the source. Unless noted, how the calls were made is not given here.

A short description of test [1]: compounds binding Alexa647 anti-His antibody – biochemical, small-molecule microarray, 635 nm fluorescence, artefact control for SMM control protein annotation, primary screen (AID 1128).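 Further: score merges feature fluorescence with signal-to-noise for each printed compound spot.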 The conditions noted are these: higher = more signal.
The test system of test [2] is Human papillomavirus type 1a E7 protein (residues 1-88). The experiment in a line: HPV1a E7 small-molecule binders, primary screen, biochemical, small-molecule microarray, residues 1-88, 635 nm (AID 1129). The note with it: small-molecule microarray binding, fluorescence 635 nm; higher = more signal.
The target of test [3] is Focal adhesion kinase 1 (Homo sapiens) (UniProt Q05397). Briefly: PTK2 protein binding on printed compound slides – biochemical, small-molecule microarray, 635/667 nm fluorescence, BSA, DTT, primary screen (AID 1130).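 Further: composite of spot emission at 667 nm and signal to noise over triplicate slides.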 The note with it: 635 nm fluorescence, higher = more signal.
Chain of Focal adhesion kinase 1 (Homo sapiens) (Q05397 whole entry, looked up): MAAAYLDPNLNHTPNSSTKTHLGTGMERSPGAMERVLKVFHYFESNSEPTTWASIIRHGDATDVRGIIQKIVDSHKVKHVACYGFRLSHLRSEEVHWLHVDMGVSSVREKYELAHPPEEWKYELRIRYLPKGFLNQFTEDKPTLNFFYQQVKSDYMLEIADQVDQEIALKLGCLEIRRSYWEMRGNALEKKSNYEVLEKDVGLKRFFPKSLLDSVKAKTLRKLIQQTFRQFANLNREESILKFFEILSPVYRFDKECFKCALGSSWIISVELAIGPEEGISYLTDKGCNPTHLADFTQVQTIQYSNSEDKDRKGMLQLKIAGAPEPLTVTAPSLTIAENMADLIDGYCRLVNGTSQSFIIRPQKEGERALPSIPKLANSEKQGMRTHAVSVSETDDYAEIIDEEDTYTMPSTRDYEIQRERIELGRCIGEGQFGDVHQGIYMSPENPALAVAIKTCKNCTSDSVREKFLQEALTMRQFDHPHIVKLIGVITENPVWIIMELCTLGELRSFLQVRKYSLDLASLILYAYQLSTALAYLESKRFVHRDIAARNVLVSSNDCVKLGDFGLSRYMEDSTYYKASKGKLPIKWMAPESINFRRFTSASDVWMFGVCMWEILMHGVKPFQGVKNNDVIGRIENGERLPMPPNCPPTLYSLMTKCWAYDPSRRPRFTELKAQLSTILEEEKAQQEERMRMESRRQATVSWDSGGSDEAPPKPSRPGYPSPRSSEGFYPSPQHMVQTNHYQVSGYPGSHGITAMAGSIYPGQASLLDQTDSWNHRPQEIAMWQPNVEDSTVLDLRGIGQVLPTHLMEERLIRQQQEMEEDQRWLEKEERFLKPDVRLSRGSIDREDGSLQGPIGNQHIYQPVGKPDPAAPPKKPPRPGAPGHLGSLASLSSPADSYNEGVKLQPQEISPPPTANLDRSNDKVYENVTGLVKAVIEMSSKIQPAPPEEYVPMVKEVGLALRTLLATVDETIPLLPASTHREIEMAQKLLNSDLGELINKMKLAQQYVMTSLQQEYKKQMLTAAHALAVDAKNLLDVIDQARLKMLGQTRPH
For test [4], the system named is Fibrinogen (Alexa647-labelled). Briefly: Alexa647-fibrinogen binding to printed small molecules – biochemical, small-molecule microarray, 635/667 nm fluorescence, artefact control for SMM control-protein annotation, profiling panel (AID 1131).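 Further: z-score merges 667 nm fluorescence with per-spot signal-to-noise over triplicate slides.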 The note with it: fibrinogen-A647 binding fluorescence, higher = more signal.
Test [5] concerns the target Follistatin (Homo sapiens) (UniProt P19883). The experiment in a line: FST protein binding to printed compounds – biochemical, small-molecule microarray, 635/667 nm fluorescence, primary screen (AID 1132). The conditions noted are these: 635 nm fluorescence, higher = more signal.
The target of test [6] is Fibroblast growth factor 2 (Homo sapiens) (UniProt P09038). The experiment in a line: basic fibroblast growth factor binding to printed compounds – biochemical, small-molecule microarray, 635/667 nm fluorescence, primary screen (AID 1133). The conditions noted are these: FGF2, fluorescence 635/667, higher = more signal.
Chain of Fibroblast growth factor 2 (Homo sapiens) (P09038 whole entry, looked up): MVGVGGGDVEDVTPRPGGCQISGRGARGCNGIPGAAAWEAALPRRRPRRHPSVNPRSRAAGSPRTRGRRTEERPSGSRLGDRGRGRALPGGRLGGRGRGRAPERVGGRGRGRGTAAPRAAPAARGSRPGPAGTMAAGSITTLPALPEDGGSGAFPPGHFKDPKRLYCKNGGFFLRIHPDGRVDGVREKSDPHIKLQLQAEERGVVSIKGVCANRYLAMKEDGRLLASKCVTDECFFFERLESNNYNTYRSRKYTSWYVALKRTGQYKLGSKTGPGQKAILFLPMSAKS
Test [7] in a line: JC-1 mitochondrial potential readout, lung cancer cells – cell-based, A549, JC-1 fluorescence, basal, 24 h, 100 nL, profiling panel (AID 1138).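 Further: A549 lung adenocarcinoma cells under basal conditions with no added stimulus; test concentration not given here.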 The note with it: higher = more signal.
In the next test the test system is Lefty1. The experiment in a line: Lefty1 protein binding to printed compounds – biochemical, small-molecule microarray, 635/667 nm fluorescence, primary screen (AID 1139). The conditions noted are these: fluorescence 635/667, higher = more signal.
Test [8] relates to wheat germ agglutinin (Triticum aestivum), Alexa647-labelled. Briefly: Alexa647-WGA lectin binding to printed small molecules – biochemical, small-molecule microarray, 635/667 nm fluorescence, artefact control for SMM control-protein annotation, profiling panel (AID 1140).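 Further: score merges 667 nm feature emission with signal to noise over triplicate slides.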 The note with it: WGA-A647 binding, 635 nm fluorescence, higher = more signal.
For test [9], the target named is Luciferin 4-monooxygenase (Photinus pyralis) (UniProt P08659). Briefly: inhibition of purified Photinus pyralis luciferase – biochemical, luminescence, purified enzyme, 2006 set, primary screen (AID 1141).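 Further: cell-free assay with purified firefly luciferase at 100 ng per well in PBS; test concentration not given here.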 The note with it: purified firefly luciferase, SteadyGlo luminescence, 30 min; higher = more signal, called active from +8 up or from −8 down.
Chain of Luciferin 4-monooxygenase (Photinus pyralis) (P08659 whole entry, looked up): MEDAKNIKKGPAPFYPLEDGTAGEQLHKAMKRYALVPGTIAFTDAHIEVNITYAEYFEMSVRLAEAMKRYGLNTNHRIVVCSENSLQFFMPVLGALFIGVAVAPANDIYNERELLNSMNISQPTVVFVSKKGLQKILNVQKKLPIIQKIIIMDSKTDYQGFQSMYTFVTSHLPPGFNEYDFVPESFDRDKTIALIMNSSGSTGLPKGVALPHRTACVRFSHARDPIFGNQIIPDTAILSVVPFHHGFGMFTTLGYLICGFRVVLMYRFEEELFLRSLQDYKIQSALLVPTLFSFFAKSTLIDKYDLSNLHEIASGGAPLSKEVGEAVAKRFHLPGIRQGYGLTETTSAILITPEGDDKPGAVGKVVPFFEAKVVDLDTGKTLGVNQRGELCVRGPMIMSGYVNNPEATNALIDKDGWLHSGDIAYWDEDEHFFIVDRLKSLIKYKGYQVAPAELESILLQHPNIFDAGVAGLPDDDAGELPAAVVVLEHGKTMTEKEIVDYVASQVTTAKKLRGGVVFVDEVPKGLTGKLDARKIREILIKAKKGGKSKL
The test system of test [10] is Wnt5a (protein binding on small-molecule microarray). Briefly: small molecules binding Wnt5a protein – biophysical, small-molecule microarray, 635/667 nm fluorescence, primary screen (AID 1142).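 Further: fluorescence read at 667 nm with signal to noise per printed feature.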 The note with it: 635 nm fluorescence, higher = more signal.
Test [11] can be described thus: ATP-based viability of Huh7 replicon cells – cell-based, CellTiter-Glo luminescence, basal, 48 h, cytotoxicity control for HCV replication inhibitor project, primary screen (AID 1143).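 Further: Huh7 hepatoma cells carrying a hepatitis C replication reporter with no stimulus; test concentration not given here.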 The note with it: higher = more signal, called active from +8 up or from −8 down.
A short description of test [12]: Pseudomonas biofilm growth suppression – PAO1 strain, BacTiter-Glo luminescence, LB-PBS, primary screen (AID 1144). The conditions noted are these: P. aeruginosa PAO1 biofilm, 12 h, higher = more signal.
Test [13] can be described thus: basal CRE-LacZ reporter activity in PC12 – cell-based, unstimulated, primary screen (AID 1145). The conditions noted are these: no forskolin, luminescence, 4.5 h, higher = more signal, called active from +8 up or from −8 down.
A short description of test [14]: forskolin-driven CRE-LacZ activity in PC12 – cell-based, CRE-LacZ reporter, forskolin-stimulated, primary screen (AID 1146).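 Further: PC12 cells with 6xCRE LacZ reporter stimulated by forskolin 10 µM; beta-galactosidase reporter signal reflecting CREB driven transcription.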 The conditions noted are these: luminescence, 4.5 h, higher = more signal, called active from +8 up or from −8 down.
The target in test [15] is Streptavidin (Streptomyces avidinii) (UniProt P22629). The experiment in a line: compounds binding control protein streptavidin – biophysical, small-molecule microarray, 635/667 nm fluorescence, artefact control for SMM compound annotation, primary screen (AID 1147).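 Further: signal reflects streptavidin binding to arrayed compounds as a control protein.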 The note with it: higher = more signal.
Chain of Streptavidin (Streptomyces avidinii) (P22629 whole entry, looked up): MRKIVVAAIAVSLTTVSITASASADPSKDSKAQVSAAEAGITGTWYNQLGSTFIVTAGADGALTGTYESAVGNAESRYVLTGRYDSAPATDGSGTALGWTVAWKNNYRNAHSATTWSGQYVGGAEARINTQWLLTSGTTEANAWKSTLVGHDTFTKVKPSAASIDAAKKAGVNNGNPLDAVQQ
The nature of test [16]: probe aInhba binding on compound microarray – biochemical, small-molecule microarray, 635/667 nm fluorescence, primary screen (AID 1148).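 Further: score merges 667nm spot fluorescence with signal-to-noise for antibody binding to printed compounds.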 The note with it: higher = more signal.
Test [17] addresses Torsin-1A (Homo sapiens) (UniProt O14656). Briefly: TOR1A wild-type binding on microarray – cell lysate, small-molecule microarray, lysate, 635/667 nm, primary screen (AID 1149). The conditions noted are these: COS7 hTOR1A-WT lysate, 635 nm fluorescence, higher = more signal.
The target is the same in test [18]. Briefly: torsin A mutant lysate binding on microarrays – cell lysate, small-molecule microarray, COS7 lysate, 635/667 nm fluorescence, primary screen (AID 1150).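 Further: score pools 667 nm emission and signal to noise measuring lysate protein binding.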 The conditions noted are these: COS7 hTOR1A mutant lysate, 635 nm fluorescence, higher = more signal.
The test system of test [19] is Sonic hedgehog protein (Shh). The experiment in a line: Sonic hedgehog microarray binding compounds – biochemical, small-molecule microarray, 635/667 nm fluorescence, primary screen (AID 1151).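 Further: Shh protein binding to compounds spotted on small-molecule microarray slides; score combines spot fluorescence intensity with signal-to-noise across triplicate slides.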 The note with it: 635 nm fluorescence, higher = more signal.

Chain of Follistatin (Homo sapiens) (P19883 whole entry, looked up): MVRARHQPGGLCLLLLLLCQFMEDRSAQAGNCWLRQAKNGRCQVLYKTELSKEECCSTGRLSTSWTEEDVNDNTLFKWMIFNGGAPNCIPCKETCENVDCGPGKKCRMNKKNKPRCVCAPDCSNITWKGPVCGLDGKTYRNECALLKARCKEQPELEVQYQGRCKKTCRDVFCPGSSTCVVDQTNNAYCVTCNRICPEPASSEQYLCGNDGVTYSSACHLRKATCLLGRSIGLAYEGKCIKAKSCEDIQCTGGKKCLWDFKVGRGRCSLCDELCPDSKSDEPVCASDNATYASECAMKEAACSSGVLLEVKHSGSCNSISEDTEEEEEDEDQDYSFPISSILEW
Chain of Torsin-1A (Homo sapiens) (O14656 whole entry, looked up): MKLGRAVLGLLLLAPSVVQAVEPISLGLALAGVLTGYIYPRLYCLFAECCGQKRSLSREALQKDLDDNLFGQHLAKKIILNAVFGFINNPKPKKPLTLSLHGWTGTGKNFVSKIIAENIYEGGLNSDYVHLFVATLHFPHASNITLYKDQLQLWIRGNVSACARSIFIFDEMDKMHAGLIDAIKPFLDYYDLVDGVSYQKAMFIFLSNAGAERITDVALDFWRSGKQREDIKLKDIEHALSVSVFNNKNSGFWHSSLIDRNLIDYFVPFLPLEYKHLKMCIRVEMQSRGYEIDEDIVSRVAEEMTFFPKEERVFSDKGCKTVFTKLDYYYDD

As to `CC(=O)NCCCC[C@@H]1NC(=O)[C@@H]2C[C@H](C(=O)NCCCCN(C)C)[C@H](c3ccc(O)cc3)N2C1=O`, the composite z-score is 0.231 in test [1]; -0.529 in test [2]; -0.2 in test [3]; -2.52 in [4]; 0.296 in test [5]; 1.14 in test [6]. Also, the composite z-score in the test on Lefty1 is -0.0932; in [8], 0.225; in test [10], -0.465; in [15], -0.506; in [16], -0.23; in the test with Torsin-1A (Homo sapiens) [17], -0.893. The composite z-score with Torsin-1A (Homo sapiens) [18] was -0.88; in test [19] it was 0.54. In addition, the z-score was 0.485 in test [7]; 0.869 (inactive) in test [9]; 0.0068 (inactive) in [11]; -1.02 (inactive) in test [12]; -0.809 (inactive) in test [13]; -0.174 (inactive) in test [14].

For the compound `O=C1C2C=CC(C(O)c3ccc(B(O)O)cc3)N(Nc3ccccc3)C2C(=O)N1c1ccccc1` (stereo not given), the composite z-score was 0.56 in [1]; -0.935 in test [2]; 1.44 in [3]; -0.0877 in test [4]; 0.0669 in test [5]; -0.581 in [6]. Moreover, the composite z-score in the test on Lefty1 was -0.698; in [8], -0.0504; in test [10] it was -0.0341; in test [15], 0.471; in [16] it was -0.0797; with Torsin-1A (Homo sapiens) [17], -0.138. Also, the composite z-score with Torsin-1A (Homo sapiens) [18] was -0.724; in test [19], -0.661. In addition, the z-score in test [7] is -1.4; in test [9] it was -0.331 (inactive); in test [11], -2.7 (inactive); in test [12], -1.06 (inactive); in [13], 0.24 (inactive); in test [14], 1.11 (inactive).

Turning to `COC(=O)[C@@]1(Cc2ccccc2)[C@H]2c3cc(C(=O)N4CCCC4)n(Cc4ccc(C)o4)c3C[C@H]2CN1C(=O)c1ccccc1`, the composite z-score in [1] was 0.195; in [2], 1.22; in test [3], 0.752; in [4] it was -0.809; in test [5], -0.0668; in test [6], -0.675. The composite z-score in the test on Lefty1 is -0.0201; in [8], 1.18; in [10] it was -0.135; in test [15], 1.15; in [16] it was 0.181; with Torsin-1A (Homo sapiens) [17], 0.0769. For the same compound, the composite z-score was 0.537 with Torsin-1A (Homo sapiens) [18] and -0.21 in test [19]. For the same compound, the z-score is 0.337 in [7]; -2.68 (inactive) in test [9]; -2.17 (inactive) in test [11]; -0.544 (inactive) in [12]; 0.962 (inactive) in test [13]; 1.16 (inactive) in test [14].

On to `COC(=O)c1ccc(OC)c(/C=C\CC(OC(C)=O)c2ccccc2)c1` (stereo not given), for which the composite z-score is 0.838 in test [1]; 0.255 in test [2]; -0.0638 in test [3]; 0.775 in test [4]; 0.946 in test [5]; 0.933 in [6]. In addition, the composite z-score in the test with Lefty1 is 0.741; in test [8], 1.11; in test [10], -0.136; in test [15], 3.16; in test [16], -0.179; with Torsin-1A (Homo sapiens) [17], -0.0525. Moreover, the composite z-score was -0.165 in the test with Torsin-1A (Homo sapiens) [18] and 0.539 in [19]. The z-score in [7] is -0.363; in [9], -0.454 (inactive); in test [11], -1.38 (inactive); in test [12], 0.623 (inactive); in [13], 0.479 (inactive); in test [14], -0.0792 (inactive).

Take `COCCOC(=O)N1C(=O)[C@@]2(c3cc(C#CCNC(N)=O)ccc31)[C@H](c1ccccc1OCCO)N1[C@H](c3ccccc3)[C@H](c3ccccc3)OC(=O)[C@H]1[C@@H]2C(N)=O`: the composite z-score came out at 0.208 in test [1]; 1.15 in test [2]; 0.189 in [3]; 0.963 in test [4]; 1.25 in [5]; 0.917 in [6]. The composite z-score in the test with Lefty1 turned out to be 0.782; in [8], 0.305; in test [10], 0.116; in test [15], 0.234; in test [16], 0.0422; with Torsin-1A (Homo sapiens) [17], 0.198. Further, the results for the composite z-score (in the test with Torsin-1A (Homo sapiens) [18]; in [19]) were 0.41 and 1.8, respectively. Moreover, the z-score in test [7] was -1.24; in test [9], -0.868 (inactive); in [11] it was -0.895 (inactive); in test [12], 0.287 (inactive); in test [13] it was 0.802 (inactive); in test [14], 5.24 (inactive).
